Laboratory results published in PubChem BioAssay AID652010 (The Scripps Research Institute Molecular Screening Center, 2013).
Screen size: about 370,000 compounds; about 4,100 (1.1%) were called active. The full list was thinned out, with actives kept by preference. Unmarked numbers belong to inactive results.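 The calls were made as follows: active = inhibition above the mean over all tested compounds plus 3 SD (cut at about 3.6% in these data); inactive = the rest.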

Experiment: relief of DAX-1 repression of SF-1 activity – cell-based, luminescence, SF-1 (NR5A1), full-length DAX-1, primary screen (AID 652010);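 also: 0% = DAX-1 cells with DMSO and 100% = cells lacking DAX-1 with DMSO; higher inhibition means more luminescence from relief of DAX-1 repression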
Details: HEK293T StAR-luciferase reporter, SF-1/DAX-1 repression relief; at 6.8 µM; hits give high values

| Structure (SMILES) | inhibition |
| --- | --- |
| CC(C)(C)c1ccc(/C=C/C(=O)NCCCn2ccnc2)cc1 | 0.37% |
| CCCCCCCCNS(=O)(=O)/C=C/c1cc(C)ccc1CNC(=O)OC(C)(C)C | -1.91% |
| COc1ccc(C2Nc3ccccc3C(=O)N2c2ccc(Cl)cc2)cc1Cn1cc([N+](=O)[O-])cn1 (stereo not drawn) | 3.84% (active) |
| O=[N+]([O-])c1ccc(N/N=C2/CCCCC2c2ccccn2)c([N+](=O)[O-])c1 (stereo not drawn) | -0.26% |
| CCCNC(=O)C1CC(=O)N(c2ccc(OCc3ccccc3)cc2)C1 (stereo not drawn) | 5.35% (active) |
| COc1ccc(S(=O)(=O)NCC(=O)NC2CC2)cc1OC | -0.86% |
| COc1ccc(C(=O)CSc2nnc(-c3cnccn3)n2-c2ccc(C)cc2)cc1 | 0.38% |
| CC(=O)Nc1ccc(S(=O)(=O)Oc2ccc(Br)cc2C(=S)N2CCOCC2)cc1 | -1.94% |
| CSCCC(NC(=O)c1ccco1)C(=O)OCC(=O)Nc1ncc(Cl)c(C)c1Cl (stereo not drawn) | -0.11% |
| C=CCN1C(=O)[C@@H](CC(=O)N2CCN(C(=O)OCC)CC2)[C@]2(C(=O)OCC)CCCCC/C=C/12 | 1.04% |
| COc1cccc(CNC(=O)CNS(=O)(=O)c2ccc3nc(C)sc3c2)c1OC | -0.3% |
| c1ccc2sc(NN=C3CCCC3)nc2c1 | 4.11% (active) |
| COc1ccc(C(=O)NCCSc2ccccc2C)cc1 | 2.33% |
| COc1ccc2nc(-c3ccccn3)ccc2c1 | 15.7% (active) |
| COc1ccc(C(C#N)=C2C=CC(=NO)c3ccccc32)cc1 | 4.3% (active) |
| Brc1ccc2nc(-c3ccccc3)c(Cc3ccccc3)n2c1 | 0.67% |
| COc1ccc(-c2csc3nc(-c4ccccc4F)oc(=O)c23)cc1OC | -0.99% |
| COC(=O)C1CN(CC(C)C)CCS(=O)(=O)N1Cc1ccc(F)cc1 (stereo not drawn) | -0.94% |
| CCn1c2ccccc2c2cc(NC(=O)CSc3nnc(-c4ccccc4)n3-c3ccc(C)cc3)ccc21 | -0.77% |
| CCCCCN1CCCCC(NC(=O)C(C)CCC)C1=O (stereo not drawn) | 0.06% |
| Cc1c(C=O)n(C)n(-c2ccccc2)c1=O | 0.3% |
| Cc1ccc(NC(=S)NNC(=O)CSc2nnc(SCc3ccccc3Cl)s2)cc1 | -0.55% |
| O=C(NN=Cc1ccco1)C(=O)Nc1ccc(Cl)c([N+](=O)[O-])c1 | 0.2% |
